Results from ChEMBL document CHEMBL3988442, “University of Dundee, Small-Polar-MMV Screening Library” (2021).
In all, about 48,000 compounds went through this assay and about 13,000 (27%) showed an effect of 50% or more. The list shows a part of the results.

Test system: Wolbachia pipientis
Assay: Anti-Wolbachia Cell-Based Screen
Type: functional
Design: scale not given: in the data most compounds retested in dose-response had high values
Conditions: 5 µM

| Structure (SMILES) | Percent Effect [%] |
| --- | --- |
| c1nc(N2CCCCC2Cn2cncn2)c2ccsc2n1 (stereo unspecified) | 0.5498 |
| CCCN(C(=O)CNC1CCc2ncnn2C1)C1=CCCCC1 (stereo unspecified) | 7.464 |
| CCc1nc(C)sc1CN1CC[C@](O)(CC)[C@H](O)C1 | 116.1 |
| Cc1cc(N2CCCC(OC(=O)CCc3cnn(C)c3)C2)nc(C)n1 (stereo unspecified) | 0.03167 |
| COc1cc(N2CCC3(CCCN3Cc3ccn(C)n3)CC2)ncn1.O=C(O)C(F)(F)F | -11.95 |
| CN(C)S(=O)(=O)c1ccc(CNC(=O)C2CC2)cc1 | 8.545 |
| CNC(=O)c1cccnc1NCCOc1ccccc1 | 11.05 |
| CCn1cc(-c2cc(C(F)(F)F)n(CCCN)n2)cn1 | 69.39 |
| C[C@@H]1CN(S(C)(=O)=O)C[C@]12CCN(Cc1cccnc1)C2=O.O=C(O)C(F)(F)F | 104.4 |
| Cc1cnc2n(c1=O)C(CC(=O)NCc1cccs1)CS2 (stereo unspecified) | 81.1 |
| CN(CC(=O)N1CCC(Oc2ccccc2)CC1)c1cnccn1 | -0.02384 |
| CC(C)Cc1noc(CN2CCN(c3nccs3)CC2)n1 | -10.34 |
| CCOc1ccc(OCC(O)CN2CCN(S(C)(=O)=O)CC2)cc1 (stereo unspecified) | 152.9 |
| Cc1cnn(CC2CCCN2C(=O)c2csc(-c3nnc[nH]3)n2)c1 (stereo unspecified) | 136 |
| CCOc1ccc(C(=O)N2C[C@H]3CC[C@@H]2CN(C)C3)cc1OCC | -32.38 |
| O=C(NCCn1ccnc1-c1cc2n(n1)CCCNC2)c1ccncc1 | -0.5813 |
| Cc1ncc(C)c(N2CCC(CCc3ccccc3)(C(=O)O)CC2)n1 | 1.128 |
| O=C(CCCn1cncn1)N1CCCC1c1noc(C2CC2)n1 (stereo unspecified) | 94.63 |
| Cc1noc(C2CCCN(CC(=O)N3CCNC(=O)C3)C2)n1 (stereo unspecified) | 8.261 |
| O=C(C1COCCO1)N1CCN(Cc2ccc3c(c2)CCO3)CC1 (stereo unspecified) | 2.717 |
| Cc1ccc2cc(C3(O)CCN(C(=O)CSC(C)C)CC3)ccc2n1 | 8.492 |
| Cc1cc(C(=O)N(C)Cc2ccccc2OCC(C)C)cc(=O)[nH]1 | 5.839 |

| Structure (SMILES) | Percent Effect [%] |
| --- | --- |
| CCc1ncnc2c1CCN(Cc1cccs1)CC2.O=C(O)C(F)(F)F | -3.657 |
| CCS(=O)(=O)c1ccc(NCc2csc(C(C)C)n2)cc1 | 5.353 |
| Cn1cccc1-c1cc(C(=O)N2CCCCC2c2ccc(F)cc2)[nH]n1 (stereo unspecified) | 6.407 |
| O=C(c1ccsc1)N1C[C@@H]2CCN(C(=O)c3cccc(F)c3)[C@@H]2C1 | -29.62 |
| CN(c1ncccc1CNC(=O)c1cscn1)C1CCCCC1 | -0.9499 |
| Cc1ccc(NC(=O)[C@H]2C[C@H](C(=O)O)CN(CC(C)C)C2)cn1 | 103.8 |
| CC1N(C)C(=O)COC12CCN(C(=O)Cc1ccsc1)CC2 (stereo unspecified) | 1.71 |
| O=C(N[C@]12CC1CN(C(=O)c1ccco1)C2)c1ccoc1 (stereo partly specified) | -22.61 |
| CSCc1ccc(CNCCN2CCOCC2)o1 | -4.251 |
| CCS(=O)(=O)N1CCC(CSc2ccccc2)C1 (stereo unspecified) | -7.795 |
| CCOC(=O)c1n[nH]cc1CN1CCOC(Cc2ccc(F)cc2)C1 (stereo unspecified) | -1.908 |
| O=C(NCCCN1CCN(c2ncccn2)CC1)Nc1ccccn1 | 10.78 |
| CCn1cc(CN2CCCC(COc3ccccc3F)C2)cn1 (stereo unspecified) | 9.663 |
| CS(=O)(=O)N1C[C@H](C(=O)Nc2cccnc2)[C@@H]2CCO[C@@H]2C1.O=C(O)C(F)(F)F | -6.028 |
| CC(O)c1cn(CC2CCN(C(=O)c3cccc(N(C)C)c3)CC2)nn1 (stereo unspecified) | -11.02 |
| COCC1CN(CC2CCOCC2)Cc2cn(CC3CCCC3)nc21 (stereo unspecified) | -7.587 |
| CS(=O)(=O)N1CCC(NC(=O)COc2ccc(Cl)cc2)CC1 | 131.2 |
| CCC(=O)NCC(=O)NC(Cc1ccccc1)c1sccc1C (stereo unspecified) | 6.747 |
| CCCc1nc(C)c(C(=O)NCCN2CCOCC2)s1 | 118.3 |
| CNC(=O)Cn1nnc(-c2cc3ccccc3o2)n1 | -5.513 |
| Cc1nn(CCO)cc1CN1CCC(N2CCC(O)CC2)CC1 | -2.078 |
| CC(SCCNS(=O)(=O)c1cnn(C)c1)c1cccs1 (stereo unspecified) | 10.16 |

| Structure (SMILES) | Percent Effect [%] |
| --- | --- |
| O=C(NCCNc1cnccn1)c1scnc1Cl | 1.056 |
| COc1c(C2CCCN2C(=O)c2csc(C(C)C)n2)c(C)nn1C (stereo unspecified) | 8.615 |
| Cc1ncc2c(n1)CN(CC(=O)Nc1nccs1)CC2 | 121.1 |
| Fc1cccc(N2CCCC3(CN(Cc4nccs4)CCO3)C2)c1.O=C(O)C(F)(F)F.O=C(O)C(F)(F)F (stereo unspecified) | -19.19 |
| Cn1ncc2c1CN(Cc1cccnc1)CC2COCC1CC1.O=C(O)C(F)(F)F.O=C(O)C(F)(F)F.O=C(O)C(F)(F)F (stereo unspecified) | 2.893 |
| CCOc1ccc(CN(C)C(=O)c2nc(N3CCCC3)ncc2Cl)cc1 | 16.2 |
| Cc1nc(N2CCN(C(=O)c3ccsc3)CC2)c2cnn(C)c2n1 | 2.047 |
| CN(C)C(=O)CCS(=O)(=O)Cc1cc(Cl)c2c(c1)OCCO2 | 3.114 |
| CCc1noc(C)c1C(=O)N1CCCC1Cn1cc(C)cn1 (stereo unspecified) | 5.124 |
| N#Cc1cccc(CN2CCn3cc(CNC(=O)C4CCC4)nc3C2)c1 | -7.661 |
| Cc1cccc2cc(CN3CCC(N4CCCC4)CC3)c(=O)[nH]c12 | -6.915 |
| Cc1noc(C)c1CS(=O)(=O)CC(=O)NCCc1ccccc1 | -9.569 |
| Cc1ccc(CNCCCNS(C)(=O)=O)c(Br)c1 | 3.842 |
| CC(=O)c1ccc(Cl)c(Cl)c1OCC(=O)NC(C)C | -9.893 |
| CCSCc1cccc(NC(=O)N(C)Cc2ncnn2C)c1 | -22.36 |
| O=C(O)C(F)(F)F.c1csc(CN2CCO[C@H]3[C@H](OCC4CCCC4)CC[C@@H]32)n1 | -7.308 |
| CCCc1nc(C)c(CN2CC3(CCOC3)CCC2=O)s1 (stereo unspecified) | -4.631 |
| O=C1CC(NS(=O)(=O)c2ccc(Cl)cc2)CN1 (stereo unspecified) | 124.5 |
| c1c[nH]c(-c2cn(CCSc3cnn[nH]3)nn2)n1 | -6.5 |
| CC(C)c1nc(CCNC(=O)NCc2ccnc(N(C)C)c2)cs1 | 6.649 |
| CN1CCCC(Cc2ccnc3ccncc23)CC1 (stereo unspecified) | -6.52 |
| Cc1nc(C(=O)N2CCN(c3ccc(Cl)c(Cl)c3)CC2)cs1 | 99.9 |

| Structure (SMILES) | Percent Effect [%] |
| --- | --- |
| COCCC(=O)N1CCc2c(CNc3ncccn3)cncc2C1.Cl | -6.28 |
| COc1cccc(OCCCc2cc(C#N)ccn2)c1 | -11.05 |
| Cc1noc(CN2CC(=O)N(C)c3ccccc3C2=O)n1 | 12.92 |
| Nc1nc(CCCNC(=O)C2CCCN(Cc3ccco3)C2)cs1 (stereo unspecified) | 11.5 |
| COCCCNc1nc(CNC(C)=O)cc(-c2ccco2)n1 | 96.87 |
| CC(C)c1nnc2n1CCN(C(C)c1nnc(-c3cccs3)o1)C2 (stereo unspecified) | -12.3 |
| O=C(N1CCOCC1)N1CC[C@@](O)(c2ccccc2)[C@H]2CCCC[C@@H]21 | 4.203 |
| CN(C)c1ncccc1CNC(=O)N1CCCC1c1ccsc1 (stereo unspecified) | -3.064 |
| COC(=O)c1sccc1NC(=O)C1CCCN1C(=O)c1ccco1 (stereo unspecified) | -17.58 |
| CC(=O)Nc1ccc2nn(C(C)C)cc2c1 | 3.305 |
| CCC(CC)C(O)CNC(=O)Nc1cccc(-c2nccn2C)c1 (stereo unspecified) | 17.02 |
| COCc1nc(CN2CCOC(CNc3cccnn3)C2)cs1 (stereo unspecified) | 82.18 |
| NC(=O)c1cc2c(nc1-c1ccoc1)CCC2 | -15.41 |
| COc1cc(OC)cc(-c2noc(CN)n2)c1 | -5.186 |
| CCc1n[nH]c(C(=O)NCCn2ccnc2C)c1C | 12.68 |
| Cc1ccc(-c2csc3c(=O)[nH]c(N4CCCC(C(N)=O)C4)nc23)cc1 (stereo unspecified) | 13.87 |
| Cc1cc(C(=O)N2CCS(=O)(=O)CC2)c(C)o1 | 128.6 |
| CCc1nnc2sc(-c3cc(C(C)C)n[nH]3)nn12 | 154.2 |
| O=C(O)C(F)(F)F.O=C(c1ccc(F)cc1)N1CCC2(CCN(Cc3ccccn3)C2=O)C1 (stereo unspecified) | 89.07 |
| O=C(N1CCCC1)N1Cc2nccn2CC(Cn2ncccc2=O)C1 (stereo unspecified) | 113.1 |
| N[C@@H]1CCCN(C(=O)Cc2c[nH]c3ccccc23)[C@H]1c1ccccc1F | 92.02 |
| COc1ccc(CN2CCn3cc(CN4CCCCC4)nc3C2)cc1.O=C(O)C(F)(F)F.O=C(O)C(F)(F)F | 13.43 |

| Structure (SMILES) | Percent Effect [%] |
| --- | --- |
| CNC(=O)C(C)NC(=O)c1cc(COc2ccc(OC)cc2Cl)[nH]n1 (stereo unspecified) | -6.822 |
| Cc1nnc(NCc2cccc(OCC3CCCO3)c2)c(C#N)c1C (stereo unspecified) | 98.93 |
| CCc1noc(C)c1C(=O)Nc1cnn(CC(=O)NC2CCCC2)c1 | 1.161 |
| CCNC(=O)[C@@H]1CCCN1[C@@H](C(=O)NC)c1ccccc1OC.Cl | 2.638 |
| O=C(Cc1cn2ccsc2n1)N1CCOCC(O)(CN2CCCC2)C1 (stereo unspecified) | 4.067 |
| Cn1cc(NS(=O)(=O)c2ccc(OC(F)(F)F)cc2)ccc1=O | -16.2 |
| Fc1ccc(CN2CCC3(CC2)CN(c2ccccn2)CCO3)cc1.O=C(O)C(F)(F)F.O=C(O)C(F)(F)F | -6.002 |
| Cc1nn(C)c(N(C)C)c1CNC(C)COc1ccccc1F (stereo unspecified) | 101.5 |
| CN1CCCC(c2nnc3n2CCN(S(=O)(=O)c2ccccc2Cl)C3)C1 (stereo unspecified) | 97.31 |
| C=C(C)COCCNC(=O)N1CCc2c(cccc2OC)C1 | -14.6 |
| NC(=O)c1cnn2c1NCC(CNCC1(c3ccccc3)CCCC1)C2 (stereo unspecified) | 95.13 |
| CNCC(=O)N1CCCC1c1nc(C(C)C)no1 (stereo unspecified) | 10.93 |
| CN(C(=O)Cc1c[nH]c2ccccc12)C1CCN(c2ccccn2)CC1 | -5.005 |
| CCCn1c(O)nnc1SCC1OCCc2ccccc21 (stereo unspecified) | 5.121 |
| Cc1nc(C)n(CC2CCCN(CCCOc3ccc(F)cc3)C2)n1 (stereo unspecified) | 86.71 |
| CCCc1cc(N(CCOC)CC(F)F)n2ncnc2n1 | -3.752 |
| COc1ccc2nc(C[C@@H]3C[C@@H](C(C)C)[C@H](CN)C=C3C)[nH]c2n1 | 16.51 |
| CC(C)[C@H]1COC(=O)N1Cc1nnc(-c2ccccc2)o1 | -6.799 |
